Source: PubChem BioAssay (several laboratories)
ATG4B inhibitor: blocks human ATG4B protease cleavage of LC3 substrate | AID 504462 | inhibition, % at 8.33 µM | ATG4B cleavage of LC3-PLA2, NBD-HPC fluorescence, 1 h | hit rate 0.51% among 340,000 | Q9Y4P1; in the data active means inhibition above about 40%
UBC13 inh: inhibitors of human UBC13 polyubiquitin chain formation. P61088. TR-FRET. inhibition, % at 20 µM. hit rate 0.47% among 330,000. AID 485273; in the data active means inhibition above about 45%, passing the limit was not always enough; inconclusive means no clear call, values can overlap the other calls
Target sequence (P61088 whole entry, looked up): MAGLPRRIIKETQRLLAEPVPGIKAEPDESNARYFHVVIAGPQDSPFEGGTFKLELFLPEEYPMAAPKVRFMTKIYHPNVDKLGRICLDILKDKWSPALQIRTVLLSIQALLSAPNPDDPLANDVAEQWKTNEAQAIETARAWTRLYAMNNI
MEKK3 PB1 HTS: raises or lowers MEK5 binding to the human MEKK3 PB1 domain; Q99759; bead-based flow cytometry, Alexa488-MEK5 binding to MEKK3; actives lie on both sides; 0 = blocked by unlabeled MEK5, 100 = vehicle; binding response (% of control), % at 10 µM; hit rate 1.4% among 290,000; AID 1529;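 active means binding response more than 3 SD above or below the average of its plate-row segment, actives on both sides; inconclusive means wells at one plate position flagged as instrument error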;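 further: Alexa488 bead fluorescence after subtracting the streptavidin-only scavenger bead signal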
MEKK2 mut-MEK5: signal of MEK5 binding to mutant human MEKK2 PB1 domain | percent response, % at 10 µM | bead flow cytometry, Alexa488-MEK5 binding to MEKK2 mutant | AID 1530 | hit rate 0.35% among 290,000; in the data active means percent response above about 24%, passing the limit was not always enough
MEKK2 WT-MEK5: raises or lowers MEK5 binding to wildtype human MEKK2 PB1 domain | Q9Y2U5 | bead flow cytometry, Alexa488-MEK5 binding to MEKK2 WT; actives lie on both sides | binding response (% of control), % at 10 µM | hit rate 1.1% among 290,000; in the data active means binding response below about 67% or above about 130%; inconclusive means no clear call, values can overlap the other calls; inactive means in between
PREPL inhibitor: inhibits the human prolyl oligopeptidase-like enzyme; recombinant PREPL, fluorescence polarization activity-based probe; inhibition, % at 5.96 µM; hit rate 0.68% among 320,000; in the data active means inhibition above about 43%;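 further: 0% = enzyme with DMSO and 100% = wells lacking enzyme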
Casp3 counter: inhibits human caspase-3 in UBC13 counter-screen. shares compounds with UBC13 inh. Recombinant caspase-3, Caspase-Glo 3/7 luminescence, 60 min. inhibition, % at 20 µM. hit rate 4% among 1,400. AID 488856;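 active means mean inhibition across replicates above about 26%, limit read from the data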;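 further: plate controls were DMSO with caspase-3 for no effect and DMSO wells lacking enzyme for full effect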
Target sequence (P42574 whole entry, looked up): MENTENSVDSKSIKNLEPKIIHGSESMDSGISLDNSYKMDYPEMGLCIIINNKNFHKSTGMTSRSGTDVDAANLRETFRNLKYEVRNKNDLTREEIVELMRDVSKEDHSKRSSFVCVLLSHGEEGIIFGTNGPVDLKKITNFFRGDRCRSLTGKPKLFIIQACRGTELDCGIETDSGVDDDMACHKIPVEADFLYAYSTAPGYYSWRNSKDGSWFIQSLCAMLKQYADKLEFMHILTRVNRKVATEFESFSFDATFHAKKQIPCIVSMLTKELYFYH
UBC13 confirm: confirmation of human UBC13 polyubiquitin inhibitors; shares compounds with UBC13 inh; UBC13 polyubiquitination, TR-FRET, biochemical; inhibition, % at 10 µM; hit rate 68% among 1,400; in the data active means inhibition above about 45%; inconclusive means no clear call, values can overlap the other calls
The depositor's hits bear a star. Shown are actives, neighbours in structure and some others; about 3.1% of the full set was active somewhere.

Cc1cccc(Nc2nnc(SCC(=O)Nc3ccccc3[N+](=O)[O-])s2)c1 was read as ATG4B inhibitor 21.1, UBC13 inh -3.6, MEKK3 PB1 HTS 88.0, MEKK2 mut-MEK5 -1.0, MEKK2 WT-MEK5 95.0 and PREPL inhibitor 42.3.
O=C(NCC1CCN(Cc2ccc(Cl)cc2)CC1)C1CCCN(c2ncnc3c2nc2n3CCCCC2)C1 (stereo not given) was read as ATG4B inhibitor -6.8, UBC13 inh 78.5*, MEKK3 PB1 HTS 107.0, MEKK2 mut-MEK5 25.0*, MEKK2 WT-MEK5 132.0, PREPL inhibitor 24.0, Casp3 counter -0.6 and UBC13 confirm 100.9*.
`CN1CCN(C2Cc3ccccc3Sc3ccc(Cl)cc32)CC1` (stereo not given) gave ATG4B inhibitor 7.3, UBC13 inh 45.0*, PREPL inhibitor -12.8, Casp3 counter -3.8 and UBC13 confirm 25.7.
O=C(Cn1nc(-c2nn(CC(=O)c3ccccc3)c3[n+]2CCCCC3)[n+]2c1CCCCC2)c1ccccc1 was read as ATG4B inhibitor 2.3, UBC13 inh 78.1*, MEKK3 PB1 HTS 99.0, MEKK2 mut-MEK5 6.0, MEKK2 WT-MEK5 110.0, PREPL inhibitor 39.4, Casp3 counter 1.8 and UBC13 confirm 13.2.
`Cc1ccc(Cl)cc1NC(=O)C(=O)N/N=C/c1ccc2c(c1)OCO2` gave ATG4B inhibitor -5.3, UBC13 inh -12.1, MEKK3 PB1 HTS 98.0, MEKK2 mut-MEK5 1.0 and MEKK2 WT-MEK5 104.0.
`CC1CCN(c2c(NCc3ccc(C(=O)N4CCN(C5CCCCC5)CC4)cc3)c(=O)c2=O)CC1` gave ATG4B inhibitor -12.8, UBC13 inh 68.6*, MEKK3 PB1 HTS 103.0, MEKK2 mut-MEK5 -3.0, MEKK2 WT-MEK5 98.0, PREPL inhibitor 12.7, Casp3 counter -1.3 and UBC13 confirm 57.9*.
Cc1cccc(NC(=O)c2cc(-c3ccc(C)s3)nc3ccccc23)n1 was read as ATG4B inhibitor 6.8, UBC13 inh 47.1*, MEKK3 PB1 HTS 105.0, MEKK2 mut-MEK5 -1.0, MEKK2 WT-MEK5 105.0, PREPL inhibitor -2.4, Casp3 counter 2.9 and UBC13 confirm 40.0.
`CC(OC(=O)c1ccc2c(c1)S(=O)(=O)c1ccccc1C2=O)C(N)=O` (stereo not given) gave ATG4B inhibitor -0.7, UBC13 inh -1.4, MEKK3 PB1 HTS 101.0, MEKK2 mut-MEK5 -4.0, MEKK2 WT-MEK5 97.0 and PREPL inhibitor 3.3.
Screening CCCN(C(=O)c1ccco1)c1nnc(-c2cccc(C)c2)s1 returned ATG4B inhibitor 3.4, UBC13 inh 16.9, MEKK3 PB1 HTS 94.0, MEKK2 mut-MEK5 -8.0, MEKK2 WT-MEK5 86.0 and PREPL inhibitor -4.7.
For O=C(O)c1ccc2ncc(NC(=O)c3ccc(F)cc3)c(=O)n2c1 the results were ATG4B inhibitor -1.0, UBC13 inh 16.9, MEKK3 PB1 HTS 106.0, MEKK2 mut-MEK5 3.0, MEKK2 WT-MEK5 101.0 and PREPL inhibitor -5.8.
Screening Cc1c(CCOC(=O)c2ccc(Cl)cc2Cl)sc[n+]1CC(=O)c1ccc(Br)cc1 returned ATG4B inhibitor 6.5, UBC13 inh 67.3*, PREPL inhibitor -17.6, Casp3 counter 0.8 and UBC13 confirm 66.6*.
For COc1ccc(C(=O)Nn2c(SCC(=O)NC3CCCCC3)nc3ccccc3c2=O)cc1 the results were ATG4B inhibitor -4.2, UBC13 inh 31.0, MEKK3 PB1 HTS 97.0, MEKK2 mut-MEK5 -1.0, MEKK2 WT-MEK5 94.0 and PREPL inhibitor 13.4.
For O=C1C2C3C=CC(C4CC34)C2C(=O)N1CCCCN1CCN(c2ccc(F)cc2)CC1 (stereo not given) the results were ATG4B inhibitor 6.2, UBC13 inh 54.4*, PREPL inhibitor 18.1, Casp3 counter -1.3 and UBC13 confirm 3.7.
O=C(CCN1CCCCC1=O)NC1CCCc2c1cnn2-c1ccccc1F (stereo not given) was read as ATG4B inhibitor 5.9, UBC13 inh -2.5, MEKK3 PB1 HTS 100.0, MEKK2 mut-MEK5 4.0, MEKK2 WT-MEK5 99.0 and PREPL inhibitor 19.0.
COc1ccc(C(CNC(=O)c2cc3c(s2)CCC(C)C3)N2CCCC2)cc1 (stereo not given) was read as ATG4B inhibitor 1.5, UBC13 inh 59.0*, PREPL inhibitor 8.6, Casp3 counter -3.4 and UBC13 confirm 41.8.
